“And” between values parts separate entries of the source, which are not always exact repeats. Equal entries are not always repeated. Results filed as inconclusive are left out. More than one record can exist for a structure, and the calls need not agree. The source made the active and inactive calls. How the source made its calls, unless noted: active means hit-call score of the fitted dose curve at least 0.9, where 1 is the maximum; inactive means score below 0.9.
How the values were obtained:
[1] = BSK_3C_VCAM1: BioMAP Diversity Plus: 3C Assay for Vascular cell adhesion molecule 1 (VCAM1) Biomarker Activity (AID 2282999); settings: BioMAP 3C HUVEC, VCAM1 ELISA, cytokine-stimulated; actives raise or lower the signal
Procedure, shortened: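 Human umbilical vein endothelial cells were dosed with compound for 24 h, after which cell-surface VCAM-1 was quantified by ELISA. Bidirectional curve fitting used DMSO as negative control and activity baseline.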

[2] = BSK_4H_Eotaxin3: BioMAP Diversity Plus: 4H Assay for Eotaxin 3 Biomarker Activity (AID 2283000); settings: primary human endothelial cells (HUVEC); actives raise or lower the signal;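 on outcome: CCL26 protein level quantified by ELISA in parallel with SRB cytotoxicity check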
Procedure, shortened: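 Chemicals were added to human umbilical vein endothelium cultures, and Eotaxin-3 was quantified by ELISA at 24 h. Values were derived by bidirectional fitting with DMSO serving as negative control and activity baseline.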

[3] = target: human Peroxisome Proliferator-activated Receptor alpha (PPARa), PPARA (gene 5465) (UniProt Q07869); assay: ATG_PPARa_TRANS: Attagene TRANS-FACTORIAL HepG2 Assay for human Peroxisome Proliferator-activated Receptor alpha (PPARa) (AID 2283001; active means hit-call score of the fitted dose curve at least 0.9, where 1 is the maximum)
Procedure, shortened: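 Gain-of-signal endpoint: reporter mRNA induction relative to DMSO, detected by fluorescent RT-PCR and capillary electrophoresis. HepG2 cells transiently carried GAL4-UAS-driven reporter units plus NR-Gal4 fusion; exposure lasted 24 h.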

[4] = target: human Retinoic Acid Receptor beta (RARb), RARB (gene 5915) (UniProt P10826); assay: ATG_RARb_TRANS: Attagene TRANS-FACTORIAL HepG2 Assay for human Retinoic Acid Receptor beta (AID 2283004; active means hit-call score of the fitted dose curve at least 0.9, where 1 is the maximum)
Procedure, shortened: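 Transient transfection of HepG2 with multiple reporter units → chemical dosing, 24 h → total RNA isolation → RT with oligo(dT) → reporter-specific PCR, 6-FAM primer extension, HpaI digest → capillary electrophoresis. Positive direction vs DMSO control.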

[5] = target: Retinoic acid receptor alpha (Homo sapiens) (UniProt P10276); assay: ATG_RARa_TRANS: Attagene TRANS-FACTORIAL HepG2 Assay for human Retinoic Acid Receptor alpha (RARa) (AID 2283005; active means hit-call score of the fitted dose curve at least 0.9, where 1 is the maximum)
Procedure, shortened: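 HepG2 cells transiently transfected with multiple reporter units expressing chimeric RARα-GAL4 fusion, with GAL4-UAS-driven reporters. After 24 h compound exposure, reporter mRNA induction quantified by RT-PCR and capillary electrophoresis with fluorescent labeling; gain-of-signal fitted relative to DMSO control.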

[6] = BSK_3C_Proliferation: Cell Proliferation Assessment in the BioMAP Diversity Plus: 3C Assay (AID 2283006); settings: primary human endothelial cells (HUVEC);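 on AC50: potency may reflect either rise or fall in cell number versus DMSO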
Procedure, shortened: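 Read-out is total protein by SRB absorbance at 560 nm, taken as a proxy for relative cell number. Primary human umbilical vein endothelium cultured below confluence was dosed for 48 h, TCA-fixed and SRB-stained; curves were fitted bidirectionally versus DMSO.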

[7] = target: Nuclear receptor subfamily 1 group I member 2 (Homo sapiens) (UniProt O75469); assay: ATG_PXR_TRANS: Attagene TRANS-FACTORIAL HepG2 Assay for human Pregnane X Receptor (PXR) (AID 2283008; active means hit-call score of the fitted dose curve at least 0.9, where 1 is the maximum)
Procedure, shortened: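 Read-out is fluorescence of labelled reporter cDNA fragments separated by capillary electrophoresis after RT-PCR and HpaI digestion. Source: HepG2 cells carrying PXR-GAL4/UAS reporter constructs, treated 24 h; activity fitted upward relative to DMSO.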

[8] = target: human Retinoic Acid Receptor gamma (RARg), RARG (gene 5916) (UniProt P13631); assay: ATG_RARg_TRANS: Attagene TRANS-FACTORIAL HepG2 Assay for human Retinoic Acid Receptor gamma (RARg) (AID 2283009; active means hit-call score of the fitted dose curve at least 0.9, where 1 is the maximum)
Procedure, shortened: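 Transient transfection of HepG2 with multi-reporter constructs, then 24 h chemical treatment. Total RNA isolated, reverse-transcribed, PCR-amplified, fluorescently labelled and resolved by capillary electrophoresis; activity scored as mRNA induction versus DMSO.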

[9] = target: human RAR-related Orphan Receptor beta (RORb), RORB (gene 6096) (UniProt Q92753); assay: ATG_RORb_TRANS: Attagene TRANS-FACTORIAL HepG2 Assay for human RAR-related Orphan Receptor beta (RORb) (AID 2283010; active means hit-call score of the fitted dose curve at least 0.9, where 1 is the maximum)
Procedure, shortened: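 Readout is reporter-gene mRNA induction, detected as fluorescence after RT-PCR and capillary electrophoresis, fitted for gain of signal against DMSO controls. Transiently transfected HepG2 liver cells carrying GAL4-UAS reporter constructs were treated for 24 hours.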

[10] = target: human RAR-related Orphan Receptor gamma (RORg), RORC (gene 6097) (UniProt P51449); assay: ATG_RORg_TRANS: Attagene TRANS-FACTORIAL HepG2 Assay for human RAR-related Orphan Receptor gamma (RORg) (AID 2283011; active means hit-call score of the fitted dose curve at least 0.9, where 1 is the maximum)
Procedure, shortened: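 First, HepG2 liver cells were transfected with GAL4-UAS-driven reporter constructs and the RORg-Gal4 fusion. Next, they were treated with chemical for 24 h. Finally, reporter mRNA was quantified by RT-PCR and capillary electrophoresis, with upward activity fitted against DMSO.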

[11] = target: Retinoic acid receptor RXR-alpha (Homo sapiens) (UniProt P19793); assay: ATG_RXRa_TRANS: Attagene TRANS-FACTORIAL HepG2 Assay for human Retinoid X Receptor alpha (RXRa) (AID 2283012; active means hit-call score of the fitted dose curve at least 0.9, where 1 is the maximum)
Procedure, shortened: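 Transient transfection of human HepG2 with multiple GAL4-UAS reporter constructs; 24 h compound exposure; total RNA isolated, reverse-transcribed, PCR-amplified, 6-FAM labelled, HpaI-cut, resolved by capillary electrophoresis. Positive-direction fit versus DMSO.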

[12] = target: human Retinoid X Receptor beta (RXRb), RXRB (gene 6257) (UniProt P28702); assay: ATG_RXRb_TRANS: Attagene TRANS-FACTORIAL HepG2 Assay for human Retinoid X Receptor beta (RXRb) (AID 2283013; active means hit-call score of the fitted dose curve at least 0.9, where 1 is the maximum)
Procedure, shortened: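 Transfect HepG2 with GAL4-UAS multi-reporter constructs (chimeric NR-Gal4, TRANS format); dose compound 24 h; isolate RNA, RT-PCR, FAM primer extension, HpaI digest; quantify by capillary electrophoresis; positive direction vs DMSO.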

[13] = read-out: E-selectin (Homo sapiens) (UniProt P16581); assay: BSK_3C_Eselectin: BioMAP Diversity Plus: 3C Assay for Eselectin Biomarker Activity (AID 2283015); settings: primary human endothelial cells (HUVEC); actives raise or lower the signal;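 on outcome: cell surface E-selectin protein quantified by ELISA 24 h after dosing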
Procedure, shortened: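 ELISA read-out of E-selectin on endothelial monolayers after 24 h chemical treatment. Human umbilical vein primary cells served as the system, with DMSO defining baseline activity for bidirectional fitting.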

[14] = read-out: Interleukin-1 alpha (IL1a), IL1A (gene 3552); assay: BSK_BE3C_IL1a: BioMAP Diversity Plus: BE3C Assay for Interleukin-1 alpha (IL1a) Biomarker Activity (AID 2283016); settings: primary human bronchial epithelial cells; actives raise or lower the signal
Procedure, shortened: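 BE3C primary human bronchial epithelium; cpd 24 h; IL-1a by ELISA; bidirectional fit vs DMSO; parallel SRB (0.1% SRB, 10% TCA fix, 560 nm) for cytotoxicity.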

[15] = read-out: Monocyte Chemoattractant Protein-1 (MCP1), CCL2 (gene 6347); assay: BSK_3C_MCP1: BioMAP Diversity Plus: 3C Assay for Monocyte Chemoattractant Protein-1 (MCP1) Biomarker Activity (AID 2283017); settings: primary human endothelial cells (HUVEC); actives raise or lower the signal
Procedure, shortened: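 ELISA read-out of MCP-1 from human umbilical vein endothelial cell cultures harvested 24 h post-dosing. Gain or loss of signal was fitted relative to DMSO.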

[16] = read-out: Monocyte Chemoattractant Protein-1 (MCP1), CCL2 (gene 6347); assay: BSK_4H_MCP1: BioMAP Diversity Plus: 4H Assay for Monocyte Chemoattractant Protein-1 (MCP1) Biomarker Activity (AID 2283018); settings: primary human endothelial cells (HUVEC); actives raise or lower the signal
Procedure, shortened: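 ELISA read-out of MCP-1 from human vascular endothelial primary cells taken at 24 hours after compound exposure. Activity was fitted in both directions relative to DMSO, which served as negative control.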

[17] = read-out: Human Leukocyte Antigen - DR isotype (HLADR), HLA-DRA (gene 3122); assay: BSK_3C_HLADR: BioMAP Diversity Plus: 3C Assay for Human Leukocyte Antigen - DR isotype (HLADR) Biomarker Activity (AID 2283019); settings: primary human endothelial cells (HUVEC); actives raise or lower the signal;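 on outcome: ELISA of cell-surface HLA-DR on HUVEC 24 h after dosing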
Procedure, shortened: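 ELISA readout of surface HLA-DR on human umbilical vein endothelium, taken 24 h after chemical treatment. Gain- and loss-of-signal were both fitted relative to DMSO.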

[18] = target: Peroxisome proliferator-activated receptor gamma (Homo sapiens) (UniProt P37231); assay: ATG_PPARg_TRANS: Attagene TRANS-FACTORIAL HepG2 Assay for human Peroxisome Proliferator-activated Receptor-gamma (PPARg) (AID 2283007; active means hit-call score of the fitted dose curve at least 0.9, where 1 is the maximum)
Procedure, shortened: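 After 24 h of chemical exposure, transfected HepG2 cells carrying PPARγ-Gal4 chimera reporter constructs are lysed for RNA. Reporter transcripts are measured by RT-PCR and capillary electrophoresis with fluorescent labelling, and gain of signal is fitted versus DMSO.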

[19] = target: human Peroxisome Proliferator-activated Receptor delta (PPARd), PPARD (gene 5467) (UniProt Q03181); assay: ATG_PPARd_TRANS: Attagene TRANS-FACTORIAL HepG2 Assay for human Peroxisome Proliferator-activated Receptor delta (PPARd) (AID 2283002; active means hit-call score of the fitted dose curve at least 0.9, where 1 is the maximum)
Procedure, shortened: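 Measured quantity: GAL4-UAS reporter transcript induction in HepG2 after 24 h chemical dosing, with NR-Gal4 chimeras supplied by transient transfection. Detection by RT-PCR and capillary electrophoresis; upward fit against DMSO.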

[20] = read-out: Intercellular Adhesion Molecule 1 (ICAM1), ICAM1 (gene 3383); assay: BSK_3C_ICAM1: BioMAP Diversity Plus: 3C Assay for Intercellular Adhesion Molecule 1 (ICAM1) Biomarker Activity (AID 2283003); settings: primary human endothelial cells (HUVEC); actives raise or lower the signal
Procedure, shortened: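 ICAM-1 levels measured by ELISA after HUVEC cultures in the 3C system had been dosed for 24 h. Gain or loss of signal relative to DMSO was fitted in both directions.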

Chain of human Retinoic Acid Receptor gamma (RARg), RARG (gene 5916) (P13631 whole entry, looked up): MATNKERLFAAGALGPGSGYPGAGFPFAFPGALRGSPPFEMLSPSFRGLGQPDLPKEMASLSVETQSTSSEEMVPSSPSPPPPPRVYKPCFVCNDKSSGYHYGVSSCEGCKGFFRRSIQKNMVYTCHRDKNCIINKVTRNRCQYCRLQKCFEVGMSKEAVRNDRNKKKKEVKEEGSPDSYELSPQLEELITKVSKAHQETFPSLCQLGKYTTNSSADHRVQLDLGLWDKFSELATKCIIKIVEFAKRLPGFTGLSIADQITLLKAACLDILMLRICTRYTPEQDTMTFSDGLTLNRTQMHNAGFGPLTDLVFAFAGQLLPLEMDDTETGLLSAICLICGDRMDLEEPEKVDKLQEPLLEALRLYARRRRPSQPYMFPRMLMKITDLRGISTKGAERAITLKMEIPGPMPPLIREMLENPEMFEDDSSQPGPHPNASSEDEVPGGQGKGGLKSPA
Chain of Nuclear receptor subfamily 1 group I member 2 (Homo sapiens) (O75469 whole entry, looked up, the tested form may be a part): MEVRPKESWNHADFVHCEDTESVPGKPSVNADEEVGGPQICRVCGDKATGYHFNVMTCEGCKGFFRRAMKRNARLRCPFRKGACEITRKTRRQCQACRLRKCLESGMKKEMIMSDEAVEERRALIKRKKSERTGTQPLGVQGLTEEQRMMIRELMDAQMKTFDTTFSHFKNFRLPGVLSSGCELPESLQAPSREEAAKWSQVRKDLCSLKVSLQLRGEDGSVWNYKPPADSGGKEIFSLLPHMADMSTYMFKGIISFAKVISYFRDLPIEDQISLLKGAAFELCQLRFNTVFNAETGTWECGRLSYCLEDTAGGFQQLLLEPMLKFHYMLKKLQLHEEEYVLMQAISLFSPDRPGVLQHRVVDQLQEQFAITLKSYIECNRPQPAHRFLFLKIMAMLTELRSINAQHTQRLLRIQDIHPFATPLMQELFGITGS
Chain of Retinoic acid receptor alpha (Homo sapiens) (P10276 whole entry, looked up, the tested form may be a part): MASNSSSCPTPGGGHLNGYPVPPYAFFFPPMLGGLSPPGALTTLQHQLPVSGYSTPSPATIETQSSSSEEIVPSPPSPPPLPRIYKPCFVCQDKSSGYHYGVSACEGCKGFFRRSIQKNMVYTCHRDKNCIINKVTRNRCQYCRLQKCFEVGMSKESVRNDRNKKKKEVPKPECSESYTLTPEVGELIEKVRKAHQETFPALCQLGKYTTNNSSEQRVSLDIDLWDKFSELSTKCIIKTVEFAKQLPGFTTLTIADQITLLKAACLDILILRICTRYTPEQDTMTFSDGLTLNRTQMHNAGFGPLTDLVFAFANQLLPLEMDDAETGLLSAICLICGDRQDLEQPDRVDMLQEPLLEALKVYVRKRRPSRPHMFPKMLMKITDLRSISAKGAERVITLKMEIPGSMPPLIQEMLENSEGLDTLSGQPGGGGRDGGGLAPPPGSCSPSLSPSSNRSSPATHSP
Chain of human Retinoid X Receptor beta (RXRb), RXRB (gene 6257) (P28702 whole entry, looked up, the tested form may be a part): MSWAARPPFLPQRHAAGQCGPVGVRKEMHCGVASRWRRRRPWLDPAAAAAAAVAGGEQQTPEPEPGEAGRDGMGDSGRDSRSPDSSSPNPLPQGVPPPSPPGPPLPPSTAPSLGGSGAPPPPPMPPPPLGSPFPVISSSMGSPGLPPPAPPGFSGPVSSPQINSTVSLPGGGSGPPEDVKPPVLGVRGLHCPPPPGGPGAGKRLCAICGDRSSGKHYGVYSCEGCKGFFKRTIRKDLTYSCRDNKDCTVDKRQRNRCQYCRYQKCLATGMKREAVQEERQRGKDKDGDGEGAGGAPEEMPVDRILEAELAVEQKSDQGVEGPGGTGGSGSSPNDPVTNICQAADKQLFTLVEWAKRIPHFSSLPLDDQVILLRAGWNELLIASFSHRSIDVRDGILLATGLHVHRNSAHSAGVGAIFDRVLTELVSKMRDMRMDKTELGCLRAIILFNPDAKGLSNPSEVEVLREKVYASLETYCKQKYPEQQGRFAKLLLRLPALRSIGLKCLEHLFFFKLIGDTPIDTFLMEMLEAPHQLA
Chain of human RAR-related Orphan Receptor gamma (RORg), RORC (gene 6097) (P51449 whole entry, looked up, the tested form may be a part): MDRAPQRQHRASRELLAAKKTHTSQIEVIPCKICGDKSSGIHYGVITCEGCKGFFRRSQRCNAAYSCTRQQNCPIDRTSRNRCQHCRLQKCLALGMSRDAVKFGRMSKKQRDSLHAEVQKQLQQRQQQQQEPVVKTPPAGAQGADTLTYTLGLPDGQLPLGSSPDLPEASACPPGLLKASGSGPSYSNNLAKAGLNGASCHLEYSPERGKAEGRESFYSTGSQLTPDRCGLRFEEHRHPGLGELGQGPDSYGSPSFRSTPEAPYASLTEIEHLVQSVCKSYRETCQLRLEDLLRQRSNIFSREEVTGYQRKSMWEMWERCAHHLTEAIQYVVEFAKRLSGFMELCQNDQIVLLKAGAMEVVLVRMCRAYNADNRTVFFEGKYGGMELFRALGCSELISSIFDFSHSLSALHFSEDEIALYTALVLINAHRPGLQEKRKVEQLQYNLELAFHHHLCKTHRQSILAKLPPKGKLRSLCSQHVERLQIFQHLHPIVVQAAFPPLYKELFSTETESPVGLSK
Chain of human Peroxisome Proliferator-activated Receptor alpha (PPARa), PPARA (gene 5465) (Q07869 whole entry, looked up, the tested form may be a part): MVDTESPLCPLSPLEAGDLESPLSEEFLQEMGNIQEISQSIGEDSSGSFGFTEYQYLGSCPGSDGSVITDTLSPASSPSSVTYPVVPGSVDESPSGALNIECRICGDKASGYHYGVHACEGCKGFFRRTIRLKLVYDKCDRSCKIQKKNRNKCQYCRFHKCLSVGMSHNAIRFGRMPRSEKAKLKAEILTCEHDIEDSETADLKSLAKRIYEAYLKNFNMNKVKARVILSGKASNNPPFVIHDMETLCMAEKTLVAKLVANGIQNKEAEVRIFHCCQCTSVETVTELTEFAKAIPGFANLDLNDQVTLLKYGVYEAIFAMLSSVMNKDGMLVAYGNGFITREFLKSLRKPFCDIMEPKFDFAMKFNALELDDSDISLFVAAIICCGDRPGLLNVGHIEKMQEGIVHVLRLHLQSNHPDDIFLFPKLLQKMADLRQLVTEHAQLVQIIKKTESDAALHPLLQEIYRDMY
Chain of Retinoic acid receptor RXR-alpha (Homo sapiens) (P19793 whole entry, looked up, the tested form may be a part): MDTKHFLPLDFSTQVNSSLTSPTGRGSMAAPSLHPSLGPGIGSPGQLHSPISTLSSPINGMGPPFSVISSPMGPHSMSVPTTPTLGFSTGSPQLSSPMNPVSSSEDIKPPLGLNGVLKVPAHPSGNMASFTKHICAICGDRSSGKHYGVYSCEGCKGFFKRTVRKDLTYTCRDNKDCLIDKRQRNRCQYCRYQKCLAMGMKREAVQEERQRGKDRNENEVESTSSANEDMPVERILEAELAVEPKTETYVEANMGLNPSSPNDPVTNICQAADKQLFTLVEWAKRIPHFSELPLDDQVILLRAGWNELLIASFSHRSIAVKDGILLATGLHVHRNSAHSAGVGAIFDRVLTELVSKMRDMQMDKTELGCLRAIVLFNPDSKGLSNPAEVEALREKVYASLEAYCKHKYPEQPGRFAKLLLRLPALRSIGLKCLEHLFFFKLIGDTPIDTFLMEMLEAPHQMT
Chain of human Retinoic Acid Receptor beta (RARb), RARB (gene 5915) (P10826 whole entry, looked up): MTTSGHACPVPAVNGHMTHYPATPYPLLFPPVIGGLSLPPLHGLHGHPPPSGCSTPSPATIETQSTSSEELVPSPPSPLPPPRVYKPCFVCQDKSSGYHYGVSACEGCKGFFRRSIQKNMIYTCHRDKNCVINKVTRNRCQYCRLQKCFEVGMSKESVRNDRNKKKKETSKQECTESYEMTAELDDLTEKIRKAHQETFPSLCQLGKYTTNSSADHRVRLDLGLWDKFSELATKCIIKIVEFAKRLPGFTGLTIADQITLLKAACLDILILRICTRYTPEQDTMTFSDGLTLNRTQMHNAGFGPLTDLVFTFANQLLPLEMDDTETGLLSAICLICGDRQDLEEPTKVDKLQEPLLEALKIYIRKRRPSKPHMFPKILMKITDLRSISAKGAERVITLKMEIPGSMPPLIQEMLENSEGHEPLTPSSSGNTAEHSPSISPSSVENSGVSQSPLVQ
Chain of E-selectin (Homo sapiens) (P16581 whole entry, looked up): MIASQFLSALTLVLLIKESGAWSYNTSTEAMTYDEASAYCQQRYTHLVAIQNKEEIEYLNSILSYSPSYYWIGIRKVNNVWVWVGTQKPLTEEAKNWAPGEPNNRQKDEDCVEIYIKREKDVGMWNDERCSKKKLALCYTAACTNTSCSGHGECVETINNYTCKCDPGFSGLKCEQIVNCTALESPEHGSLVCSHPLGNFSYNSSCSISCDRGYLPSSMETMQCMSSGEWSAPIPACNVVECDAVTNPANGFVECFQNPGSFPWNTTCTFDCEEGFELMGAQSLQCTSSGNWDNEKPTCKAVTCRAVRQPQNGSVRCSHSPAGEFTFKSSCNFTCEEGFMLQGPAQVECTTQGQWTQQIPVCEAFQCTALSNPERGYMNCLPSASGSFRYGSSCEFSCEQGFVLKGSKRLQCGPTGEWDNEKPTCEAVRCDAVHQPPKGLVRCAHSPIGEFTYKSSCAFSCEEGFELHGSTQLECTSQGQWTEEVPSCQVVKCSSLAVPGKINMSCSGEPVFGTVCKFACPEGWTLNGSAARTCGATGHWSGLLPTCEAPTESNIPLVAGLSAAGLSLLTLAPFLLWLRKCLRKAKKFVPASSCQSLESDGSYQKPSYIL
Chain of human RAR-related Orphan Receptor beta (RORb), RORB (gene 6096) (Q92753 whole entry, looked up, the tested form may be a part): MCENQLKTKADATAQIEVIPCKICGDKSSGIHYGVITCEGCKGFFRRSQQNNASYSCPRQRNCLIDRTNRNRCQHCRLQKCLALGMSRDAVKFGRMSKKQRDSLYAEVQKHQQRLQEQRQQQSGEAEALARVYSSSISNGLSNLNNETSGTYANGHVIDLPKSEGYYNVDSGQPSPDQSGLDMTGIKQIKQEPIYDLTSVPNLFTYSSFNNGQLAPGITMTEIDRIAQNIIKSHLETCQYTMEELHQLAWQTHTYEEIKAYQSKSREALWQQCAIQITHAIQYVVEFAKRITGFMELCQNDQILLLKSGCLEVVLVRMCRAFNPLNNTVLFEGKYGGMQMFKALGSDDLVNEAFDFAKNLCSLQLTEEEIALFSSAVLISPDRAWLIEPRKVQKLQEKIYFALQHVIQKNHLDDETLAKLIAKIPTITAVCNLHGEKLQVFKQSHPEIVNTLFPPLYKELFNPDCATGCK

CCON=C(CC)C1=C(O)CC(c2c(C)cc(C)cc2C)CC1=O (stereo unspecified)
outcome [1]: inactive | outcome [2]: inactive | outcome [4]: inactive | outcome [5]: inactive | outcome [6]: inactive | outcome [18]: inactive | outcome [7]: inactive | outcome [8]: inactive | outcome [9]: inactive | outcome [12]: inactive | outcome [13]: inactive | outcome [14]: inactive | outcome [15]: inactive | outcome [16]: inactive | outcome [17]: inactive

CC1COC(Cn2cncn2)(c2ccc(Oc3ccc(Cl)cc3)cc2Cl)O1 (stereo unspecified)
AC50 [1]: 29.8 µM (active) | AC50 [2]: 32.9 µM (active) | outcome [19]: inactive | outcome [4]: inactive | outcome [5]: inactive | AC50 [6]: 24.6 µM (active) | outcome [7]: inactive | outcome [8]: inactive | outcome [11]: inactive | outcome [12]: inactive | AC50 [13]: 24.8 µM (active) | AC50 [14]: 36 µM (active) | AC50 [15]: 36.8 µM (active) | AC50 [16]: 15.3 µM (active) | AC50 [17]: 30.3 µM (active)

O=C(O)c1nc(Cl)ccc1Cl
outcome [1]: inactive | outcome [2]: inactive | outcome [3]: inactive | outcome [20]: inactive | outcome [6]: inactive | outcome [7]: inactive | outcome [9]: inactive | outcome [10]: inactive | outcome [11]: inactive | outcome [12]: inactive | outcome [13]: inactive | outcome [14]: inactive | outcome [15]: inactive | outcome [16]: inactive | outcome [17]: inactive

CCOc1cc(Oc2ccc(C(F)(F)F)cc2Cl)ccc1[N+](=O)[O-]
outcome [1]: inactive | outcome [2]: inactive | outcome [4]: inactive | AC50 [6]: 13.4 µM (active) | AC50 [18]: 13.5 µM (active) | outcome [7]: inactive | outcome [10]: inactive | outcome [13]: inactive | outcome [14]: inactive | outcome [15]: inactive | AC50 [16]: 11.5 µM (active) | AC50 [17]: 3.32 µM (active)

CNC(=O)ON=CC(C)(C)SC
outcome [1]: inactive | outcome [2]: inactive | outcome [3]: inactive | outcome [4]: inactive | outcome [5]: inactive | outcome [6]: inactive | outcome [18]: inactive | outcome [7]: inactive | outcome [9]: inactive | outcome [10]: inactive | outcome [11]: inactive | outcome [13]: inactive | outcome [14]: inactive | outcome [15]: inactive | outcome [16]: inactive | outcome [17]: inactive

COP(N)(=O)SC (stereo unspecified)
outcome [1]: inactive | outcome [2]: inactive | outcome [3]: inactive | outcome [20]: inactive | outcome [5]: inactive | outcome [6]: inactive | outcome [7]: inactive | outcome [8]: inactive | outcome [9]: inactive | outcome [10]: inactive | outcome [11]: inactive | outcome [12]: inactive | outcome [13]: inactive | outcome [14]: inactive | outcome [15]: inactive | outcome [16]: inactive | outcome [17]: inactive
